Reference: PubChem BioAssay AID1159580 (chemical genetic matrix, 2015)
The campaign covered roughly 5,500 compounds. About 2,000 (36%) were called active. Not shown: some 18% with an inconclusive outcome. Cut-off read from the data, not from the text of the source: active = normalized growth mostly below about 0.91 (no sharp cut-off); inconclusive = no clear call, values can overlap the other calls; inactive = mostly above about 0.92. The list shows a part of the results.

Assay: chemical genetic growth profiling, strain panel (AID 1159580);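 note: tested at 20 µM; growth read once vehicle control cultures reached saturation at 30 °C; 1 = growth at the plate median or of vehicle wells; lower values mean less growth of the strain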
Settings: S. cerevisiae deletion strains, growth OD

Measured: normalized growth

NNC(=O)c1ccc(O)cc1
inactive: locus YAL013W, strain DEP1, hits give low values 0.949 | locus YAL040C, strain CLN3, hits give low values 0.963 | locus YCL061C, strain MRC1 (second series), hits give low values 0.991 | locus YDR150W, strain NUM1, hits give low values 1.01 | locus YDR363W, strain ESC2, hits give low values 0.99 | locus YER002W, strain NOP16, hits give low values 0.985 | locus YGR078C, strain PAC10, hits give low values 0.992 | locus YJR075W, strain HOC1, hits give low values 0.988 | locus YMR263W, strain SAP30, hits give low values 0.986 | locus YNL153C, strain GIM3, hits give low values 0.989 | locus YNL175C, strain NOP13, hits give low values 0.994 | locus YNL197C, strain WHI3, hits give low values 0.991 | locus YNL224C, strain SQS1, hits give low values 0.974 | locus YNL322C, strain KRE1, hits give low values 0.97 | locus YOR083W, strain WHI5 (second series), hits give low values 1.05 | locus YPL055C, strain LGE1, hits give low values 0.977 | locus YPL241C, strain CIN2, hits give low values 0.988
